Assay results taken from the supplement of paper PMC4466140.

B1: unnamed (peptide)
chain: ITHRLRISIPGITGR

molecular target: CaNbp2; assay: SPOT peptide array binding signal intensity (averaged, normalized) (arbitrary units (background-subtracted, floor 0; scale differs between SH3 domains)); higher = stronger binding of the SH3 domain to the peptide
Method in brief: (§1)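 Binding signal is given in arbitrary units that differ between domains and is the normalized, background-subtracted spot intensity averaged across replicates. Each GST-SH3 fusion from one of four yeast species was made in E. coli BL21(DE3), purified on glutathione Sepharose and incubated at 10 μg/ml overnight at 4°C on cellulose-bound synthetic 15-mer peptides in which cysteines were replaced by serines. Detection used anti-GST antibody, an HRP anti-mouse secondary and luminol, followed by imaging and Genespotter quantification.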

Binder	SPOT peptide array binding signal intensity
B1	454

molecular target: CaRvs167; assay: as above
Method in brief: as §1

Binder	SPOT peptide array binding signal intensity
B1	636

molecular target: CaRvs167-3; assay: as above
Method in brief: as §1

Binder	SPOT peptide array binding signal intensity
B1	2400

molecular target: CaSho1; assay: as above
Method in brief: as §1

Binder	SPOT peptide array binding signal intensity
B1	855

molecular target: CaSla1-D1-D2; assay: as above
Method in brief: as §1

Binder	SPOT peptide array binding signal intensity
B1	28

molecular target: CaSla1-D3; assay: as above
Method in brief: as §1

Binder	SPOT peptide array binding signal intensity
B1	454

molecular target: ScAbp1; assay: as above
Method in brief: as §1

Binder	SPOT peptide array binding signal intensity
B1	23

molecular target: ScBbc1; assay: as above
Method in brief: as §1

Binder	SPOT peptide array binding signal intensity
B1	16.8

molecular target: ScBem1-D1; assay: as above
Method in brief: as §1

Binder	SPOT peptide array binding signal intensity
B1	44.5

molecular target: ScBzz1-D1; assay: as above
Method in brief: as §1

Binder	SPOT peptide array binding signal intensity
B1	100

molecular target: ScBzz1-D2; assay: as above
Method in brief: as §1

Binder	SPOT peptide array binding signal intensity
B1	442

molecular target: ScCyk3; assay: as above
Method in brief: as §1

Binder	SPOT peptide array binding signal intensity
B1	72

molecular target: ScFus1; assay: as above
Method in brief: as §1

Binder	SPOT peptide array binding signal intensity
B1	2080

molecular target: ScHof1; assay: as above
Method in brief: as §1

Binder	SPOT peptide array binding signal intensity
B1	2

molecular target: ScHse1; assay: as above
Method in brief: as §1

Binder	SPOT peptide array binding signal intensity
B1	2140

molecular target: ScLsb1; assay: as above
Method in brief: as §1

Binder	SPOT peptide array binding signal intensity
B1	33.5

molecular target: ScLsb2; assay: as above
Method in brief: as §1

Binder	SPOT peptide array binding signal intensity
B1	22

molecular target: ScLsb3; assay: as above
Method in brief: as §1

Binder	SPOT peptide array binding signal intensity
B1	282

molecular target: ScLsb4; assay: as above
Method in brief: as §1

Binder	SPOT peptide array binding signal intensity
B1	20

molecular target: ScMyo3; assay: as above
Method in brief: as §1

Binder	SPOT peptide array binding signal intensity
B1	≤ 0

molecular target: ScMyo5; assay: as above
Method in brief: as §1

Binder	SPOT peptide array binding signal intensity
B1	1.5

molecular target: ScNbp2; assay: as above
Method in brief: as §1

Binder	SPOT peptide array binding signal intensity
B1	397

molecular target: ScPex13; assay: as above
Method in brief: as §1

Binder	SPOT peptide array binding signal intensity
B1	50.2

molecular target: ScRvs167; assay: as above
Method in brief: as §1

Binder	SPOT peptide array binding signal intensity
B1	163

molecular target: ScSho1; assay: as above
Method in brief: as §1

Binder	SPOT peptide array binding signal intensity
B1	2380

molecular target: ScSla1-D1-D2; assay: as above
Method in brief: as §1

Binder	SPOT peptide array binding signal intensity
B1	267

molecular target: ScSla1-D3; assay: as above
Method in brief: as §1

Binder	SPOT peptide array binding signal intensity
B1	69

molecular target: SpAbp1-D1; assay: as above
Method in brief: as §1

Binder	SPOT peptide array binding signal intensity
B1	91.5

molecular target: SpBbc1; assay: as above
Method in brief: as §1

Binder	SPOT peptide array binding signal intensity
B1	57.2

molecular target: SpBzz1-D1; assay: as above
Method in brief: as §1

Binder	SPOT peptide array binding signal intensity
B1	486

molecular target: SpBzz1-D2; assay: as above
Method in brief: as §1

Binder	SPOT peptide array binding signal intensity
B1	1

molecular target: SpCyk3; assay: as above
Method in brief: as §1

Binder	SPOT peptide array binding signal intensity
B1	30

molecular target: SpHof1; assay: as above
Method in brief: as §1

Binder	SPOT peptide array binding signal intensity
B1	272

molecular target: SpHof1-2; assay: as above
Method in brief: as §1

Binder	SPOT peptide array binding signal intensity
B1	31

molecular target: SpHof1-3; assay: as above
Method in brief: as §1

Binder	SPOT peptide array binding signal intensity
B1	461

molecular target: SpHse1; assay: as above
Method in brief: as §1

Binder	SPOT peptide array binding signal intensity
B1	625

molecular target: SpLsb1; assay: as above
Method in brief: as §1

Binder	SPOT peptide array binding signal intensity
B1	10.8

molecular target: SpLsb4; assay: as above
Method in brief: as §1

Binder	SPOT peptide array binding signal intensity
B1	108

molecular target: SpMyo1; assay: as above
Method in brief: as §1

Binder	SPOT peptide array binding signal intensity
B1	3

molecular target: SpNbp2; assay: as above
Method in brief: as §1

Binder	SPOT peptide array binding signal intensity
B1	802

molecular target: SpPex13; assay: as above
Method in brief: as §1

Binder	SPOT peptide array binding signal intensity
B1	124

molecular target: SpRvs167; assay: as above
Method in brief: as §1

Binder	SPOT peptide array binding signal intensity
B1	115

molecular target: SpSla1-D1-D2; assay: as above
Method in brief: as §1

Binder	SPOT peptide array binding signal intensity
B1	1

molecular target: SpSla1-D3; assay: as above
Method in brief: as §1

Binder	SPOT peptide array binding signal intensity
B1	6.5
